Data on 40 compounds can be found in PubChem BioAssay (NCATS).

The structures appear in SMILES notation. Inconclusive results are not listed. Values without a mark were called inactive. Activity calls are given as the source filed them. The call rests on the fitted dose curve; in most records, active means well fitted cell-killing curve with a large enough effect; inconclusive means small, poorly fitted or top-dose-only effect; inactive means no such curve, though single readings can be large or run the other way.
On the % scale 0 is the no-effect control and ±100 the full control effect; potency means the concentration at half of the fitted maximal effect.

This assay in a line: qHTS of pediatric cancer cell lines to identify multiple opportunities for drug repurposing: Primary screen for SK-N-SH cells (AID 1347098). Further: nearly all actives have a fitted effect of over 65% in size. As to conditions: SK-N-SH viability, CellTiter-Glo luminescence, 48 h; series mostly up to 57 µM; activity change, negative = cytotoxic: at the top concentration. From the text:
Drug repurposing or repositioning has been offered as a strategy for drug development in oncology programs. This approach has special potential for childhood cancers and other rare or orphan diseases, where the expected return on new drug development has been a disincentive to pharmaceuticals.
In this project we exploit the poly-pharmacology of drugs to discover new indications via phenotypic screening of a panel of 19 well-characterized cell lines derived from solid tumors seen in children and adolescents. The goal is to identify approved drugs with previously unrecognized anticancer properties that has the potential to reveal new mechanisms and biological processes involved in carcinogenesis or drug resistance. We employed a titration-based paradigm (quantitative high-throughput screening or qHTS), where all compounds were tested at multiple concentrations for their effect on cell viability. Concentration-response curves (CRCs) were derived directly from the primary screen, and both potency and efficacy values were used to identify compounds with robust bioactivity profiles. We screened the NIH Chemical Genomics Center (NCGC) Pharmaceutical Collection (NPC) and Mechanism Interrogation Plate (MIPE) small molecule collections of approved and investigational compounds against these cell lines; and measured metabolically active cells after 48 hours of compound treatment as a proxy for cell viability.
Assay Submitter: Nathalia J. Martinez, National Center for Advancing Translational Sciences, National Institutes of Health, Rockville, MD, USA; email: natalia.martinez@nih.gov
[1] Shen, M et al. Quantitative high-throughput phenotypic screening of pediatric cancer cell lines identifies multiple opportunities for drug repurposing. Oncotarget 2017 Dec 19;9(4):4758-4772. PMID 29435139.
The cells were obtained from University of North Carolina (UNC), Pediatric Preclinical Testing Program (PPT), and Coriell Institute (CI).
qHTS cell viability assay:
Cells were assayed in growth media at a density of 500-1,000 cells/well. Five microliters of cells were dispensed into 1,536-well, white, solid-bottom, TC-treated plates (Greiner Bio One) using a multidrop dispenser and incubated at 37 degrees C, 5% CO2, under a humidified atmosphere for 5 hours. Twenty-three nanoliters of compounds and controls (neutral control DMSO or positive control bortezomib at final concentration of 2.3 µM) were subsequently transferred by Kalypsys pintool. For primary screens, the MIPE collection was tested at 11-point dilutions (final concentrations range from 0.78 nM to 46 µM) and the NPC collection at 8-point dilutions (final concentrations range from 0.59 nM to 46 µM). Compounds tested in follow-up screens were assayed at 11-point dilutions. Cells were incubated for 48 hours, followed by addition of 3 µL of CellTiter-Glo (Promega). After a 15 min incubation at room temperature, samples were analyzed for luminescence intensity using a ViewLux High-throughput CCD imager equipped with clear filters.
(In general: In qHTS, concentration-response curves come from the screen itself.)
Regarding `c1cc(CN2CCCCC2)cc(OCCCNc2nc3ccccc3s2)c1`, the Potency was 24.4 µM (active).
As to `COCCOC(=O)C1=C(C)NC(C)=C(C(=O)OC(C)C)C1c1cccc([N+](=O)[O-])c1` (stereo not given), the “activity change, negative = cytotoxic” value was -29.1%.
For the compound `CN1C[C@H](C(=O)N[C@]2(C)O[C@@]3(O)[C@@H]4CCCN4C(=O)[C@H](Cc4ccccc4)N3C2=O)C[C@@H]2c3cccc4[nH]cc(c34)C[C@H]21`, the Potency was 30.7 µM (active).
For the compound `NC(=O)c1ncn([C@@H]2O[C@H](CO)[C@@H](O)[C@H]2O)c1O`, the “activity change, negative = cytotoxic” value was -20.5%.
Still for that read-out and setting: to `CC(=O)[C@@]1(O)CC[C@H]2[C@@H]3CCC4=CC(=O)CC[C@]4(C)[C@H]3CC[C@@]21C` belongs -16.7%.
The same measure, in the same setting: the same measure for `O=C(CCNNC(=O)c1ccncc1)NCc1ccccc1`: 7.62%.
For `COC(=O)C1=C(C)NC(C)=C(C(=O)OCCN(C)Cc2ccccc2)C1c1cccc([N+](=O)[O-])c1` (stereo not given), the Potency was 4.33 µM (active).
For `CN(C)CCN(Cc1cccs1)c1ccccn1`, the “activity change, negative = cytotoxic” value was -16.1%.
On to `CO[C@@]1(NC(=O)CSCC#N)C(=O)N2C(C(=O)O)=C(CSc3nnnn3C)CS[C@@H]21`, for which the “activity change, negative = cytotoxic” value is -7.73%.
`C[C@@H](O)[C@H]1C(=O)N2C(C(=O)O)=C(SCCN=CN)C[C@H]12`: the “activity change, negative = cytotoxic” value was -18.2%.
On the same count and under the same terms, the same measure for `CCN(CC)CC(=O)Nc1c(C)cccc1C`: 15.2%; for `CC(=O)Oc1cc(C(C)C)c(OCCN(C)C)cc1C`: -11.2%; for `Brc1c(NC2=NCCN2)ccc2nccnc12`: -15.9%.
Still for that read-out and setting: the same measure for `Cc1cc(C)c(/C=C2\C(=O)Nc3ccccc32)[nH]1`: -18%.
As to `COCC(=O)O[C@]1(CCN(C)CCCc2nc3ccccc3[nH]2)CCc2cc(F)ccc2[C@@H]1C(C)C`, the Potency was 19.4 µM (active).
On to `CC(C)[N+](C)(CCOC(=O)C1c2ccccc2Oc2ccccc21)C(C)C`, for which the “activity change, negative = cytotoxic” value was 6.72%.
The same measure, in the same setting: to `CCc1c(C)[nH]c2c1C(=O)C(CN1CCOCC1)CC2` (stereo not given) belongs 9.79%; to `CC(C(=O)O)c1ccc(CC2CCCC2=O)cc1` (stereo not given), -12.9%.
The same measure, in the same setting: the same measure for `CN(C)[C@@H]1C(=O)C(C(N)=O)=C(O)[C@@]2(O)C(=O)C3=C(O)c4c(O)ccc(Cl)c4[C@@H](O)[C@H]3C[C@@H]12`: -4.3%; for `C(=C\c1ccccc1)/CN1CCN(C(c2ccccc2)c2ccccc2)CC1`: -19.8%; for `CCO/C([O-])=N/c1c[n+](N2CCOCC2)no1`: 5.21%.
Still for that read-out and setting: to `C[N+](C)(C)CCOC(N)=O` belongs -7.44%.
Take `C=CCc1ccccc1OCC(O)CNC(C)C` (stereo not given): the “activity change, negative = cytotoxic” value was 9.27%.
The same measure, in the same setting: to `CN(C(=O)CCCOc1ccc2[nH]c(=O)ccc2c1)C1CCCCC1` belongs -21.1%; to `C#CCN(C)CCCOc1ccc(Cl)cc1Cl`, -21.4%; to `CC[N+](C)(C)c1cccc(O)c1`, -7.33%.
Regarding `c1ccc2c(c1)CCCC2C1=NCCN1` (stereo not given), the “activity change, negative = cytotoxic” value was -1.36%.
The same measure, in the same setting: the same measure for `Cc1nc2ccccn2c(=O)c1CCN1CCC(C(=O)c2ccc(F)cc2)CC1`: -21.6%; for `O=c1[nH]c(=O)n([C@H]2C[C@H](O)[C@@H](CO)O2)cc1Br`: -10.9%.
Same read-out and setting: to `CCCCNC(=O)NS(=O)(=O)c1ccc(C)cc1` belongs -6.15%; to `Cc1ccc(S(=O)(=O)NC(=O)NN2CCCCCC2)cc1`, 2.56%; to `NC1=NCC2c3ccccc3Cc3ccccc3N12` (stereo not given), -22.9%.
Still for that read-out and setting: the same measure for `N[C@@H](COP(=O)(O)O)C(=O)O`: 9.11% [at 20 µM].
Turning to `NC/C=C/C(=O)O`, the “activity change, negative = cytotoxic” value was 8%.
`O=C1NCN(c2ccccc2)C12CCN(CCCC(c1ccc(F)cc1)c1ccc(F)cc1)CC2`: the Potency was 13.7 µM (active).
On to `C[C@H](CS)C(=O)N1CCC[C@H]1C(=O)O`, for which the “activity change, negative = cytotoxic” value was -8.97%.
For `NS(=O)(=O)c1cc2c(cc1Cl)NC(C1CC3C=CC1C3)NS2(=O)=O` (stereo not given), the “activity change, negative = cytotoxic” value was -19.2%.
Same read-out and setting: to `Cc1ccc(=O)n(-c2ccccc2)c1` belongs -0.936%; to `NC(=O)N1c2ccccc2C=Cc2ccccc21`, 3.75%.
Regarding `CC(C)COCC(CN(Cc1ccccc1)c1ccccc1)N1CCCC1` (stereo not given), the Potency was 27.3 µM (active).
